From PubChem BioAssay AID1259397 (Fisher Drug Discovery Resource Center, 2018)
Several values for one entry are separate records, joined by “and”; a condition that tells them apart may be missing. Equal entries are not always repeated. Out of some 130,000 compounds screened, about 230 (0.18%) were called active. Shown is part of a subset that was picked to be rich in actives. Unmarked numbers belong to inactive results.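 Rule for the calls: active = inhibition of cGAS enzyme activity at or above 60%; inactive = the rest.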

Target: Cyclic GMP-AMP synthase (Mus musculus) (UniProt Q8C6L5)
Sequence (Q8C6L5 whole entry, looked up): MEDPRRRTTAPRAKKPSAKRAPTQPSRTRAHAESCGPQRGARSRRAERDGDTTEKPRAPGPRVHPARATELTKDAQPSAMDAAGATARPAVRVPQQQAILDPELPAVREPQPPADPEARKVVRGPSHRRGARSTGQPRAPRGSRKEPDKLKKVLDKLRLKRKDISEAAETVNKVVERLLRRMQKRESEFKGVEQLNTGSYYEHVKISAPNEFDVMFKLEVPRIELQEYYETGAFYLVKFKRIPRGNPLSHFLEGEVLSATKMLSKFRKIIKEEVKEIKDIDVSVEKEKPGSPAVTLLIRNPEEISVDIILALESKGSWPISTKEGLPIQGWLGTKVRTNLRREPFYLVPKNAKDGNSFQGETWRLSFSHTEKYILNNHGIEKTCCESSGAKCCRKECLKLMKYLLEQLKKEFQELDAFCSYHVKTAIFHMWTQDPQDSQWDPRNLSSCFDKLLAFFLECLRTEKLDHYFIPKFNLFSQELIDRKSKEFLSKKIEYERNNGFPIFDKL
Experiment: inhibitors of Mus musculus cyclic GMP-AMP synthase, initial high-throughput assay, cell-free, RapidFire MS (AID 1259397);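 note: enzyme stimulated by 45 bp dsDNA with ATP and GTP substrates; cGAMP share of summed cGAMP plus half ATP and half GTP signals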
Conditions: recombinant mouse cGAS, cGAMP by RapidFire MS; at 12.5 µM; stronger effect = higher value

SMILES	inhibition
O=S(=O)(NCc1ccccc1)NCc1csc(-c2cnccn2)n1	-34.7%
CCOc1ccc(Cl)cc1S(=O)(=O)N1CCN(CCO)CC1	-1.81%
COc1ccccc1OCCCOc1ccc(Cl)cc1Cl	-12.4%
CCO[C@H]1COC[C@@H]1NCC(=O)Nc1ccc(Cl)c(OC)c1	-5.39%
CC(C)Cn1c(CN(Cc2ccccc2)CC2CC2)cnc1S(C)(=O)=O	-12.5%
Cc1ccc(NS(=O)(=O)c2ccccc2C(F)(F)F)cc1C	-9.68%
O=C(NC[C@H]1C[C@H]2C=C[C@H]1C21CC1)C1CCN(Cc2ccco2)CC1	-6.29%
Cc1c(C(=O)NCc2cccc([N+](=O)[O-])c2)sc(=O)n1CCc1ccccc1	-3.1%
CCNC(=O)C1(C)CCN(Cc2ccc(C(=O)OCC)o2)C1 (configuration not stated)	-5.82%
Cc1ccc(NC(=O)C(C)N2CCCC(C(F)(F)F)C2)cc1 (configuration not stated)	-5.21%
CC(=O)OC(OC(C)=O)c1coc2c(F)cccc2c1=O	2.77%
O=C(CCOc1ccccc1)N1CC(c2ccncc2)C1	-7.26%
O=C(CCn1cnc2ccccc2c1=O)Nc1cc2c(cc1Br)OCCO2	-1.61%
COc1ccc(CCn2c(SCCO)nc3c2c(=O)n(C)c(=O)n3C)cc1	-8.65%
COc1ccc2c(c1)CCc1cc(C(=O)NC(C)c3c(C)nn(C)c3C)sc1-2 (configuration not stated)	0.0306%
CCn1ccnc1CN(C)C(=O)c1cc(COc2cccc3cnccc23)on1	-1.51% and -6.44%
CCC(c1nnc(SC(C)C(N)=O)n1Cc1ccccc1)N(C)C (configuration not stated)	-4.22%
OCC1(Cc2ccccc2Cl)CCN(C2CCN(c3ccccc3)CC2)CC1	-7.34%
CCOc1cn2c(cc1=O)C(=O)N(CCNC(=O)c1ccc(C)cc1)CC2	-4.57%
Cn1c(=O)c2c(nc(CN3CCCCC3)n2Cc2cccc3ccccc23)n(C)c1=O	-3.06%
Cc1ccc(NC(=O)CN2Cc3ccccc3CC2C(N)=O)cc1 (configuration not stated)	-6.79%
CCC(c1ccccc1)C1(O)OC(=O)c2ccccc21 (configuration not stated)	-3.91%
O=S(=O)(c1ccc2c(c1)OCCCO2)N1CCCC(c2nc3ccccc3s2)C1 (configuration not stated)	10%
COC(=O)Cn1nc([N+](=O)[O-])n(CC(=O)OC)c1=O	-9.81%

SMILES	inhibition
CCCN(C)CC1CCN(C(C)C(=O)Nc2ccc(C(F)(F)F)cc2)C1 (configuration not stated)	93.9% (active)
COc1cccc(N2C[C@@H]3C[C@@H](c4cccs4)N4CCC[C@@]34C2=O)c1	-6.87%
CCC1CCC(N(CC(=O)NC(C)C(=O)N(C)C)C(C)c2ccc(F)cc2)CC1 (configuration not stated)	-8.3%
COC(=O)c1ccc(-c2nc(CN3CCN(C(=O)c4cccc(OC)c4)CC3)c(C)o2)cc1	-3.22%
CC(C)(C)n1ncc2c(=O)n(NC(=O)c3ccc(C(F)(F)F)cc3)cnc21	-4.85%
CCCN(C(=O)c1ccc(-n2ccnc2)cc1)C1CCCC1	-16.4%
Cc1ccsc1C(CNC(=O)c1cnn2ccn(C)c12)N(C)C (configuration not stated)	-20.4%
CCCn1c(=O)c2c(nc3n2CCN3c2cc(C)ccc2C)n(C)c1=O	-2.17%
CC(=O)NN=C1CCCc2c(C)cc(C)cc21	23.5%
Cc1ccc(C(=O)N2CCCC(C(=O)NC3C4CCc5ccccc5C43)C2)cc1 (configuration not stated)	-4.85%
CN(Cc1cn[nH]c1-c1ccc(F)cc1)C(=O)Cc1c[nH]c2ccccc12	-11.3%
CC(=O)Nc1ccc(Cl)c(C(=O)N(C)CCc2nc3ccccc3[nH]2)c1	-12.1%
COc1ccc(C(=O)NC2CC2)cc1OC1CCN(C/C=C/c2ccccc2)CC1	-2.34%
O=C1COCc2ccc(-c3cccnc3)cc2N1CC1CC1	-11.8%
CC(C)C(NC(=O)c1ccco1)C(=O)N1CC(C)(C)C1(C)C (configuration not stated)	-1.92%
CC1C(=O)SC2(CCCCC2)N1c1ccc(Cl)cc1 (configuration not stated)	-10.1%
CC1(C(=O)NCc2ccc3c(c2)OCO3)CCN1CCc1ccccc1 (configuration not stated)	-12.7%
Cc1c(C)c(C)c(C(=O)C2CCN(C(=O)CC3NC(=O)NC3=O)CC2)c(C)c1C (configuration not stated)	-1.46%
Cc1noc(CNC(=O)C2CC(=O)N(CC(F)(F)F)C2)n1 (configuration not stated)	1.05%
COc1cc2c(cc1CNC1CCN(Cc3ccccc3)C1)OC(C)C2 (configuration not stated)	-13.3%
CCOCC(O)CN1CCN(C(=O)Cn2ccccc2=O)CC1 (configuration not stated)	-5.1%
Cc1ccc(C(=O)Nc2ccc(C(=O)NCC(N)=O)cc2)cc1Cl	-5.23%
CCOc1ccc(CNC(=O)Cc2sc(=S)[nH]c2C)cc1F	-6.57%
